Several values for one entry are separate records, joined by “and”; a condition that tells them apart may be missing. Equal values may be shown once. Records with an inconclusive call do not appear. The source holds several records for some structures; these can differ, active in one and inactive in another. Activity calls are given as the source filed them. Calls come from the whole dose curve; as a rule, active = well fitted inhibition curve with a large enough effect; inconclusive = small, poorly fitted or top-dose-only effect; inactive = flat fitted curve, though single readings scatter.
What was measured:
[1] = test system: P94_40; test: qHTS profiling for inhibitors of Plasmodium falciparum proliferation (AID 504749); conditions: P. falciparum in erythrocytes, SYBR Green DNA, 72 h; series mostly up to 28.7 µM
Procedure, shortened: (§1)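 In a 72 h erythrocytic culture (37 C, humidified, 5% CO2) at 2.5% hematocrit and 0.3% starting parasitemia, compounds were tested; SYBR Green I in detergent lysis buffer stained parasite DNA overnight.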

[2] = test system: PC49; test: as above; conditions: P. falciparum in erythrocytes, SYBR Green DNA, 72 h; series mostly up to 28.7 µM
Procedure, shortened: as §1

[3] = test system: W2; test: as above; conditions: P. falciparum in erythrocytes, SYBR Green DNA, 72 h; series mostly up to 28.7 µM
Procedure, shortened: as §1

[4] = test system: HaCat; test: Cytotoxic Profiling of Annotated Libraries Using Quantitative High-Throughput Screening (AID 1296008); conditions: Five cell lines viability, CellTiter-Glo ATP luminescence, 48-72 h; max response: stronger effect = lower value; for max response: % is set by controls: 0 for no effect and ±100 for the full control effect
Procedure, shortened: (§2)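 Cytotoxicity was measured as CellTiter-Glo ATP luminescence, read after 10 min at room temperature. Compound treatment of the cells lasted 48 or 72 hr at 37 degrees Celsius in a qHTS format.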

[5] = test system: KB-3-1; test: as above; conditions: Five cell lines viability, CellTiter-Glo ATP luminescence, 48-72 h; max response: stronger effect = lower value
Procedure, shortened: as §2

[6] = test system: NIH3T3; test: as above; conditions: Five cell lines viability, CellTiter-Glo ATP luminescence, 48-72 h; max response: stronger effect = lower value
Procedure, shortened: as §2

[7] = test system: HACAT; test: qHTS assay to identify novel small-molecules to repurpose for Merkel cell carcinoma treatment (AID 1296009); conditions: MCC and control cell lines, CellTiter-Glo viability, 72 h; at 44.8 µM (top of the series) unless noted
Procedure, shortened: (§3)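 Cell viability measured by CellTiter-Glo following 72 hr compound treatment at 37 degree celsius, with NPC and MIPE libraries tested in 8- and 11-point concentration series.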

[8] = test system: MCC-13; test: as above; conditions: MCC and control cell lines, CellTiter-Glo viability, 72 h; series mostly up to 46 µM
Procedure, shortened: as §3

[9] = test system: MCC-26; test: as above; conditions: MCC and control cell lines, CellTiter-Glo viability, 72 h; series mostly up to 46 µM
Procedure, shortened: as §3

[10] = test system: P93_24; test: qHTS profiling for inhibitors of Plasmodium falciparum proliferation (AID 504749); conditions: P. falciparum in erythrocytes, SYBR Green DNA, 72 h; series mostly up to 28.7 µM
Procedure, shortened: as §1

[11] = test system: PAD; test: as above; conditions: P. falciparum in erythrocytes, SYBR Green DNA, 72 h; series mostly up to 28.7 µM
Procedure, shortened: as §1

[12] = test system: PC15; test: as above; conditions: P. falciparum in erythrocytes, SYBR Green DNA, 72 h; series mostly up to 28.7 µM
Procedure, shortened: as §1

[13] = test system: PC26; test: as above; conditions: P. falciparum in erythrocytes, SYBR Green DNA, 72 h; series mostly up to 28.7 µM
Procedure, shortened: as §1

[14] = test system: SC27B; test: as above; conditions: P. falciparum in erythrocytes, SYBR Green DNA, 72 h; series mostly up to 28.7 µM
Procedure, shortened: as §1

[15] = test system: TAB109; test: as above; conditions: P. falciparum in erythrocytes, SYBR Green DNA, 72 h; series mostly up to 28.7 µM
Procedure, shortened: as §1

[16] = test system: TAB113; test: as above; conditions: P. falciparum in erythrocytes, SYBR Green DNA, 72 h; series mostly up to 28.7 µM
Procedure, shortened: as §1

[17] = test system: TAB165; test: as above; conditions: P. falciparum in erythrocytes, SYBR Green DNA, 72 h; series mostly up to 28.7 µM
Procedure, shortened: as §1

[18] = test system: HEK293; test: Cytotoxic Profiling of Annotated Libraries Using Quantitative High-Throughput Screening (AID 1296008); conditions: Five cell lines viability, CellTiter-Glo ATP luminescence, 48-72 h; max response: stronger effect = lower value; for max response: % is set by controls: 0 for no effect and ±100 for the full control effect
Procedure, shortened: as §2

[19] = test system: CRL-7250; test: as above; conditions: Five cell lines viability, CellTiter-Glo ATP luminescence, 48-72 h; max response: stronger effect = lower value
Procedure, shortened: as §2

[20] = test system: HEK293T; test: qHTS assay to identify novel small-molecules to repurpose for Merkel cell carcinoma treatment (AID 1296009); conditions: MCC and control cell lines, CellTiter-Glo viability, 72 h; at 44.8 µM (top of the series) unless noted
Procedure, shortened: as §3
Note: nearly all actives have a fitted effect of over 60% in size.
Potency is the fitted concentration of half-maximal effect.

CN1CCCC(n2nc(Cc3ccc(Cl)cc3)c3ccccc3c2=O)CC1 (stereo unspecified)
inactive and 11.8 µM (active): Potency [9]
active: Potency [3] 6010 nM
inactive: Potency [1] | Potency [2] | max response [4] 3.73% | outcome [4] | max response [5] -6.94% and -2.19% | max response [6] 5% | outcome [7] | Potency [8]

C1CCC(C(CC2CCCCN2)C2CCCCC2)CC1 (stereo unspecified)
21.1 µM (active) and inactive: Potency [9]
inactive: Potency [8]
active: Potency [10] 12600 nM | Potency [1] 11200 nM | Potency [11] 6310 nM | Potency [12] 5010 nM | Potency [13] 7570 nM | Potency [2] 2820 nM | Potency [14] 7940 nM | Potency [15] 5620 nM | Potency [16] 6310 nM | Potency [17] 10000 nM | Potency [3] 1690 nM | Potency [18] 26400 nM

O[C@@H](CNC[C@H](O)[C@H]1CCc2cc(F)ccc2O1)[C@@H]1CCc2cc(F)ccc2O1
inactive: Potency [8] | Potency [9]
active: Potency [5] 20.9 µM

COc1nc(N)nc2c1ncn2[C@@H]1O[C@H](CO)[C@@H](O)[C@@H]1O
inactive: Potency [10] | Potency [1] | Potency [11] | Potency [12] | Potency [13] | Potency [2] | Potency [14] | Potency [15] | Potency [16] | Potency [17] | Potency [3] | max response [19] -2.22% and 4.78% | outcome [4] | outcome [5] | max response [6] -9.88% and 4.97% | outcome [7] | outcome [20] | Potency [8]

C[C@@H]1C[C@H]2[C@@H]3CCC4=CC(=O)C=C[C@]4(C)[C@@]3(Cl)[C@@H](O)C[C@]2(C)[C@@]1(OC(=O)c1ccco1)C(=O)CCl
inactive: max response [19] -41.7% | max response [4] -15.9% | max response [5] 4.51% and 5.24% | Potency [8] | Potency [9]

N[C@@H](Cc1ccc(O)c(O)c1)C(=O)O
inactive: Potency [13]

CC(C)C[C@H](NC(=O)[C@H](CCc1ccccc1)NC(=O)CN1CCOCC1)C(=O)N[C@@H](Cc1ccccc1)C(=O)N[C@@H](CC(C)C)C(=O)[C@@]1(C)CO1
active: Potency [19] 211 nM and 209 nM | Potency [4] 332 nM | Potency [5] 1.84 µM and 132 nM | Potency [6] 299 nM and 235 nM | Potency [8] 84.1 nM and 418 nM | Potency [9] 105 nM

CC(=O)[C@H]1CC[C@H]2[C@@H]3CCC4=CC(=O)CC[C@]4(C)[C@H]3CC[C@]12C
active: Potency [18] 16600 nM
inactive: max response [6] -0.969% | Potency [8]

COc1cc(NCc2ccc3nc(N)nc(N)c3c2C)cc(OC)c1OC
active: Potency [10] 398 nM | Potency [1] 891 nM | Potency [11] 316 nM | Potency [12] 316 nM | Potency [13] 675 nM | Potency [2] 501 nM | Potency [14] 2240 nM | Potency [15] 1000 nM | Potency [16] 2510 nM | Potency [17] 1120 nM | Potency [3] 301 nM | Potency [4] 1060 nM | Potency [5] 3.32 µM and 326 nM | Potency [6] 3.72 µM and 66.8 nM
inactive: Potency [8] | Potency [9]

CCN(CC)CC#CCOC(=O)C(O)(c1ccccc1)C1CCCCC1 (stereo unspecified)
inactive: outcome [19] | outcome [4] | max response [5] 11.1% and 9.45% | outcome [6] | outcome [7] | Potency [8]

CN1CCN(c2c(F)cc3c(=O)c(C(=O)O)cn(CCF)c3c2F)CC1
inactive: Potency [10] | Potency [1] | Potency [11] | Potency [12] | Potency [13] | Potency [2] | Potency [14] | Potency [15] | Potency [16] | Potency [17] | Potency [3]

Nc1ccc(S(=O)(=O)Nc2ccccn2)cc1
inactive: Potency [11] | Potency [12] | Potency [13] | Potency [2] | Potency [14] | Potency [15] | Potency [16] | Potency [17] | Potency [3] | outcome [7] | outcome [20] | Potency [8]

Nc1[nH]c(=O)ncc1F
inactive: Potency [10] | Potency [1] | Potency [11] | Potency [12] | Potency [13] | Potency [2] | Potency [14] | Potency [15] | Potency [16] | Potency [17] | Potency [3]
